Source: PubChem BioAssay (Tox21)
Values joined by “and” are separate entries in the source; they are usually repeats but may differ in a detail not shown here. Identical values can stand only once. Records with an inconclusive call do not appear. Active and inactive are the calls of the source. The call rests on the fitted dose curve; in most records, active means well fitted inhibition curve with a large enough effect in the repeat runs; inconclusive means weak or mixed curves; inactive means no such curve, though single readings can be large or run the other way.

These compounds were tested against Cytochrome P450 2C9 (Homo sapiens) (UniProt P11712) (assay: Cytochrome P450 Family 2 Subfamily C Member 9 (CYP2C9) small molecule antagonists: luciferase reporter qHTS assay (AID 1671198; further: nearly all actives have a fitted effect of over 50% in size)). Settings: P450-Glo CYP2C9 enzyme assay, luciferin luminescence; series mostly up to 115 µM.
Sequence of Cytochrome P450 2C9 (Homo sapiens) (P11712 whole entry, looked up): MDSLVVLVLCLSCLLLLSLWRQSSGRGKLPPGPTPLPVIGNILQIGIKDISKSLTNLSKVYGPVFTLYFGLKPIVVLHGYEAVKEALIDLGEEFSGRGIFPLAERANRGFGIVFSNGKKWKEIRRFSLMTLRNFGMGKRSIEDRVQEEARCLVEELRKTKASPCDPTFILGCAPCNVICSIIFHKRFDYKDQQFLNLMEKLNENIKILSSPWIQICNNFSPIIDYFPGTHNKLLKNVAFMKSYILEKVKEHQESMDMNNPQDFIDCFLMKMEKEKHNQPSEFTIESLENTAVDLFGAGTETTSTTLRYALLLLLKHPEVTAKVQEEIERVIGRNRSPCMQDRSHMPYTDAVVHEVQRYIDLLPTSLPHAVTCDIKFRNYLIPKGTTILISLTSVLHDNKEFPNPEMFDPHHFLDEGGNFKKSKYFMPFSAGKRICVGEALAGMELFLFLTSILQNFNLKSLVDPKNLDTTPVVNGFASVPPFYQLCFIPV
Method in brief: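 P450-Glo proluciferin substrate with CYP2C9 enzyme; 10 min RT preincubation, then NADPH regeneration 1 h at 37C; luciferin detection reagent 20 min RT, luminescence in relative luminescence units.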
Potency means the concentration at half of the fitted maximal effect.

Compound	Potency
OC(c1ccc(Cl)cc1)(c1ccc(Cl)cc1)c1cccnc1	0.448 µM (active)
[CH3][Sn]([CH3])([Cl])[Cl]	inactive
CC(O)(CS(=O)(=O)c1ccc(F)cc1)C(=O)Nc1ccc(C#N)c(C(F)(F)F)c1 (configuration not stated)	13.1 µM (active)
CCCCCCCCCCOC(=O)c1ccccc1C(=O)OCCCCCCCCCC	inactive
N#Cc1ccc(Cl)cc1	inactive
CCOP(=S)(OCC)SCn1nnc2ccccc2c1=O	0.633 µM (active)
O=C(CCl)c1ccc(Cl)cc1Cl	12.6 µM (active) and 17.4 µM (active)
Sc1ccccc1Cl	inactive
CC(c1ccc(O)cc1)(c1ccc(O)cc1)c1ccc(O)cc1	10 µM (active)
Cc1ccccc1CCl	inactive
O=C(Nc1ccccc1)Nc1ccnc(Cl)c1	10 µM (active)
O=[N+]([O-])C(Br)(CO)CO	5.03 µM (active)
COc1nn(CSP(=S)(OC)OC)c(=O)s1	5.48 µM (active)
CC(=O)CCC(C)=O	inactive
COP(=S)(OC)Oc1ccc([N+](=O)[O-])cc1Cl	20 µM (active)
C[C@H]1CNCCc2ccc(Cl)cc21	inactive
O=C(O)C(F)(F)C(F)(F)C(F)(F)C(F)(F)C(F)(F)C(F)(F)C(F)(F)C(F)(F)C(F)(F)C(F)(F)F	5.34 µM (active)
c1ccc(CN2CCNCC2)cc1	inactive
O=C(Nc1ccccc1)Nc1cnns1	35.6 µM (active)
CO/C=C(/C(=O)OC)c1ccccc1COc1cccc(C(F)(F)F)n1	39.9 µM (active)
CNC(C)Cc1ccccc1OC (configuration not stated)	inactive
CC(C)=CCOc1c2occc2cc2ccc(=O)oc12	0.617 µM (active)
